The values that follow come from the supplement of paper PMC6518042.

One experiment deals with Pectobacterium parmentieri SCC3193. The experiment is described as follows: DuctApe activity index (growth/respiration on compound as sole nutrient source, blank-subtracted) (activity index (0-3)); higher = stronger utilization of the compound, active = 3 or more. To be noted: nutrient role (plate category): carbon. As to the method:
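Biolog Phenotype Microarray plates PM1, PM2A (carbon), PM3 (nitrogen) and PM4 (phosphorus/sulfur) inoculated with P. parmentieri SCC3193 in M9-C minimal salts medium with Biolog dye A, and read in the OmniLog for 46 h. Each well was tested in triplicate and the experiment was run twice. DuctApe computed a blank-subtracted activity index (AV, 0-3) from the mean curves; growth is positive at AV >= 3 and negative at AV <= 2.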
As for `O=C1CC[C@@H](C(=O)O)O1` [a-Hydroxyglutaric acid-g-Lactone], the DuctApe activity index is 1 (inactive).
Still for that read-out and setting: under `C[C@@H](N)C(=O)O` [D-Alanine] stands 0 (inactive); under `COC(=O)CCC(=O)O` [Mono-Methylsuccinate], 2 (inactive).
Still for that read-out and setting: under `CC1OC(O)C(O)C(O)C1O` [L-Fucose] stands 0 (inactive); under `O=CC(=O)O` [Glyoxylic acid], 0 (inactive).
Still for that read-out and setting: for `NCCCC(=O)O` [g-Amino-N-Butyric acid] the value was 0 (inactive); for `CCC(=O)C(=O)O` [a-Ketobutyric acid], 0 (inactive).
For `O=C1O[C@@H]([C@H](O)CO)[C@H](O)[C@H]1O` [D-Galactonic acid-g-Lactone], the DuctApe activity index is 3 (active).
Still for that read-out and setting: under `O=C(O)[C@@H](O)[C@@H](O)[C@H](O)[C@@H](O)C(=O)O` [D-Saccharic acid] stands 3 (active); under `O=C(O)CC(=O)O` [Malonic acid], 0 (inactive); under `OC[C@H]1O[C@H](OC[C@H]2O[C@H](O[C@]3(CO)O[C@H](CO)[C@@H](O)[C@@H]3O)[C@H](O)[C@@H](O)[C@@H]2O)[C@H](O)[C@@H](O)[C@H]1O` [D-Raffinose], 3 (active).
Still for that read-out and setting: under `CC(O)C(C)O` (stereo not given) [2,3-Butanediol] stands 0 (inactive); under `CCCCCC(=O)O` [Caproic acid], 0 (inactive); under `OCC1(O)OC[C@H](O)[C@@H](O)[C@@H]1O` (stereo partly drawn) [L-Sorbose], 0 (inactive).
Take `OC[C@H]1O[C@@H](O[C@H]2[C@H](O)[C@@H](O)[C@H](O[C@H]3[C@H](O)[C@H](O)[C@H](O[C@@H]4[C@H](O)[C@H](O)[C@H](O)O[C@@H]4CO)O[C@@H]3CO)O[C@@H]2CO)[C@@H](O)[C@@H](O)[C@@H]1O` [Mannan]: the DuctApe activity index was 0 (inactive).
Same read-out and setting: under `OC[C@@H](O)[C@@H](O)[C@H](O)[C@H](O)CO` [D-Mannitol] stands 3 (active).
As to `CC(C)[C@H](N)C(=O)O` [L-Valine], the DuctApe activity index was 0 (inactive).
For `NC(=O)CC[C@H](N)C(=O)O` [L-Glutamine], the DuctApe activity index was 0 (inactive).
The same measure, in the same setting: under `OC[C@H]1O[C@H](O[C@H]2[C@H](O)[C@@H](O)[C@@H](O[C@H]3[C@H](O)[C@@H](O)[C@@H](O)O[C@@H]3CO)O[C@@H]2CO)[C@H](O)[C@@H](O)[C@@H]1O` [Maltotriose] stands 3 (active).
As for `OC[C@@H](O)[C@@H](O)CO` [i-Erythritol], the DuctApe activity index was 0 (inactive).
Same read-out and setting: under `OC[C@H]1O[C@@](CO)(O[C@H]2O[C@H](CO)[C@@H](O)[C@H](O)[C@H]2O)[C@@H](O[C@H]2O[C@H](CO)[C@@H](O)[C@H](O)[C@H]2O)[C@@H]1O` [D-Melezitose] stands 0 (inactive); under `OC[C@H]1OC(O)[C@H](O)[C@@H](O)[C@@H]1O` (stereo partly drawn) [a-D-Glucose], 3 (active).
Still for that read-out and setting: under `CC[C@H](O)C(=O)O` [a-Hydroxybutyric acid] stands 0 (inactive); under `N[C@@H](CO)C(=O)O` [L-Serine], 3 (active).
On the same count and under the same terms, under `O=C(O)CC(CC(=O)O)C(=O)O` [Tricarballylic acid] stands 0 (inactive).

Staying with this experiment, now noted: nutrient role (plate category): nitrogen.
Take `C[C@@H](N)C(=O)O` [D-Alanine]: the DuctApe activity index was 0 (inactive).
Still for that read-out and setting: under `NCCCC(=O)O` [g-Amino-N-Butyric acid] stands 1 (inactive); under `OC[C@H]1O[C@@H](n2cnc3c(O)nc(O)nc32)[C@H](O)[C@@H]1O` [Xanthosine], 0 (inactive); under `N[C@@H](Cc1ccc(O)cc1)C(=O)O` [L-Tyrosine], 0 (inactive).
Same read-out and setting: under `N[C@H](CCC(=O)O)C(=O)O` [D-Glutamic acid] stands 0 (inactive).
Regarding `CC(C)[C@H](N)C(=O)O` [L-Valine], the DuctApe activity index is 0 (inactive).
Still for that read-out and setting: for `CC(C)[C@@H](N)C(=O)O` [D-Valine] the value was 0 (inactive).
The same measure, in the same setting: under `NC(=O)CC[C@H](N)C(=O)O` [L-Glutamine] stands 2 (inactive); under `Nc1[nH]cnc2ncnc1-2` [Adenine], 0 (inactive).
On the same count and under the same terms, for `NC(=O)NCCC[C@H](N)C(=O)O` [L-Citrulline] the value was 0 (inactive); for `N[C@@H](CO)C(=O)O` [L-Serine], 1 (inactive).

Staying with this experiment, now noted: nutrient role (plate category): phosphate & sulphur.
On to `CCCCS(=O)(=O)O` [Butane Sulfonic acid], for which the DuctApe activity index is 1 (inactive).
Same read-out and setting: for `O=C(O)COP(=O)(O)O` [Phospho-Glycolic acid] the value was 1 (inactive).
Same read-out and setting: for `O=P(O)(O)O` [Phosphate] the value was 1 (inactive).
The same measure, in the same setting: under `C=C(OP(=O)(O)O)C(=O)O` [Phosphoenol Pyruvate] stands 2 (inactive).
